High-throughput results from PubChem BioAssay.
hgDAF12 agonist: hgDAF-12 agonism, primary luciferase screen | HEK293 GAL4-hgDAF12 UAS-luciferase reporter, agonist luminescence; normalized to butyrate control | activation, % at 6.8 µM | 1.8% of 370,000 active;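 active = activation above a cutoff set at the mean of all screened compounds plus 3 SD, cut at about 10% in these data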
DAX1 inh-1: NR0B1 (DAX1) inhibition. P51843. HEK293 Gal4-DAX1 luciferase reporter, luminescence. inhibition, % at 6.75 µM. 0.99% of 340,000 active. AID 504766;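 active = inhibition above the mean over all tested compounds plus 3 SD, cut at about 4.2% in these data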;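 note: inhibition shows as a rise in luminescence from relieved DAX1 repression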
ssDAF12 agonist: activators of S. stercoralis DAF-12 nuclear receptor; AID 652126; HEK293 ssDAF-12/GRIP1 lit1-tk-luc reporter, luminescence; % of 3 µM dafachronic acid response; activation, % at 6.8 µM; 1% of 370,000 active;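 active = activation above the mean over all tested compounds plus 3 SD, cut at about 0.9% in these data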
hcDAF-12 act: activates DAF-12 receptor from parasite H. contortus; activation, % at 6.8 µM; AID 652067; 1.4% of 370,000 active; HEK293 hcDAF-12 lit1-tk-luc reporter, luminescence; 0% DMSO, 100% Δ7-dafachronic acid;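 active = activation above the mean of all tested compounds plus 3 SD, cut at about 5.5% in these data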
DAX1 inh-2: DAX1 (NR0B1) inhibition, primary screen. HEK293T StAR-luciferase reporter, SF-1/DAX-1 repression relief. inhibition, % at 6.8 µM. 1.1% of 370,000 active. AID 652010;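 active = inhibition above the mean over all tested compounds plus 3 SD, cut at about 3.6% in these data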;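 note: higher inhibition means more luminescence from relief of DAX-1 repression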
hgDAF12 conf: confirmation of H. glycines DAF-12 agonists | AID 743050 | HEK293 GAL4-hgDAF12 luciferase reporter, agonist mode; percent of butyrate response | activation, % at 6.8 µM | 80% of 3,300 active | shares compounds with hgDAF12 agonist;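 active = mean activation over triplicate wells above the hit cutoff derived from the earlier primary screen, cut at about 11% in these data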
LXRb DAF12 ctr: counter-screen for DAF-12 agonists: agonists of human LXR-beta; shares compounds with hgDAF12 agonist; 3,300 tested, under 10 active; activation, % at 6.8 µM; HEK293 Gal4-LXR luciferase reporter, 24 h;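 active = mean activation of the triplicate above a set limit carried over from the primary screen, none filed active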
Target sequence (P55055 whole entry, looked up, the tested form may be a part): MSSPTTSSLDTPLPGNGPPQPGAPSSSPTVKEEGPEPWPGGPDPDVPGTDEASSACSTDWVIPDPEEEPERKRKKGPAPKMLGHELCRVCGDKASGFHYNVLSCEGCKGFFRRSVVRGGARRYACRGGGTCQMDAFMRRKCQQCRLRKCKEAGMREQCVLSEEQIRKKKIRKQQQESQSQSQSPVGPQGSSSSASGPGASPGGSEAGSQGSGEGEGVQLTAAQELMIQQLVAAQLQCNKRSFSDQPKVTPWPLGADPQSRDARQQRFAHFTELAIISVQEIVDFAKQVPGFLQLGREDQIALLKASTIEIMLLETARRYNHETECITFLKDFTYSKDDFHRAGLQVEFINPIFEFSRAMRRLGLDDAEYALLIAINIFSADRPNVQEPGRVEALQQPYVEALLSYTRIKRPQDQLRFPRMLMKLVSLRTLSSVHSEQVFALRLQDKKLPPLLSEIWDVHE
Hits are given with their value; n = inactive; x = no result shown. Sampled rows, rich in hits. Any-hit rate of the full collection: about 4.1%.

SMILES	hgDAF12 agonist	DAX1 inh-1	ssDAF12 agonist	hcDAF-12 act	DAX1 inh-2	hgDAF12 conf	LXRb DAF12 ctr
COc1ccccc1C(=O)N/C(=N/c1nc(C)cc(C)n1)Nc1ccccc1	14	n	n	n	n	n	n
O=C(/C=C/c1ccc(S(=O)(=O)N2CCOCC2)cc1)NCc1ccccc1Cl	n	n	n	n	n	x	x
C[C@H]1[C@@H](NC(=O)c2cccc(N(C)C)c2)CC[C@@]23CCCN2C(=O)CCC[C@@H]13	n	x	n	n	x	x	x
COc1ccc(CNC(=O)Cc2csc(NC(=O)Nc3ccccc3OC)n2)cc1	n	n	n	n	n	x	x
COC(=O)c1sc(Nc2ccccc2)nc1C	n	n	n	n	n	x	x
O=c1c2c(nc3cc(-c4ccc(F)cc4)[nH]n13)CCC2	15	n	n	6.4	4.1	17	n
COc1cc(NC(=O)c2cnn3c(C)cc(C)nc23)cc(OC)c1OC	n	x	n	n	x	x	x
Cc1c(N2C(=O)/C(=C3/C(=O)N(C)c4ccccc43)SC2=S)c(=O)n(-c2ccccc2)n1C	n	n	n	n	n	x	x
O=C(Nc1ccc2c(c1)CCC2)c1cccs1	16	n	1.2	n	n	17	n
CSc1ccccc1NC(=O)Nc1ccccc1	n	n	n	n	n	x	x
CCCCC#CC(CC)NCc1ccc(OC)cc1OC (stereo not given)	n	x	n	n	x	x	x
O=C(NCCc1ccccc1)NC1CCCCC1	14.3	n	n	n	n	n	n
COC(=O)C1=C(C(=O)OC)[C@@]2([C@H](Cc3ccc(C)cc3)Nc3ccccc3)C=C[C@@H]1O2	n	x	n	n	x	x	x
Cc1ccc(Nc2nc(CSc3nnc(-c4ccccc4)n3C)cs2)cc1	14	n	n	n	n	12	n
CC(C)Cn1c(/C=C/c2ccccc2)nc2ccccc21	14	n	n	n	n	n	n
O=C(/C=C/c1ccc(-c2ccccc2[N+](=O)[O-])o1)c1ccccc1	n	n	n	n	n	x	x
COC(=O)[C@H](CC1(c2cn(S(=O)(=O)CC[Si](C)(C)C)c3ccccc23)C(=O)Nc2ccccc21)NC(=O)OC(C)(C)C (stereo not given in full)	n	x	n	n	x	x	x
C[C@H]1C2CC(OC(=O)NCc3ccccc3)C(C2)[C@H]2CCCCN21 (stereo not given in full)	n	x	n	n	n	x	x
O=C(COc1ccc(Cl)cc1Cl)Nc1cccnc1	15	n	n	n	n	14	n
O=C1c2ccccc2NC(c2ccccc2)N1/N=C/c1ccccc1 (stereo not given)	15	n	n	n	n	15	n
CS/C(N)=N/N=C/c1c(O)ccc2ccccc12	19	n	1.0	n	n	13	n
CN1C(=O)c2cc(NC(=O)C3CCOCC3)ccc2OC[C@@H]2O[C@@H](CC(=O)NCc3ccccc3F)CC[C@@H]21	n	x	n	n	n	x	x
CCOc1ccc(NC(c2ccccn2)c2oc(CO)cc(=O)c2O)cc1 (stereo not given)	14.1	n	1.4	n	n	13.1	n
COc1ccc2ccccc2c1CN1CCN(c2ncc(Cc3ccccc3)cn2)CC1	n	x	n	n	n	x	x
CC(=O)/C=C(\C)Nc1ccc(-c2cnc(-c3ccccc3)o2)cc1	18	n	n	6.2	4.0	13	n
SMILES	hgDAF12 agonist	DAX1 inh-1	ssDAF12 agonist	hcDAF-12 act	DAX1 inh-2	hgDAF12 conf	LXRb DAF12 ctr
Cc1ccc(C(=O)Nc2nnc(C)s2)cc1	15.9	x	n	n	4.3	12.1	n
Cc1ccc(C2=N/C(=C\N(C)C)C(=O)O2)cc1	15	n	n	n	n	n	n
CC(=O)N1c2ccccc2C(C)=NCC1C(=O)NC1CCCCC1 (stereo not given)	n	x	n	n	n	x	x
CCOc1ccc(C(=O)/C=C/c2ccc(SC)cc2)cc1	n	n	n	n	n	x	x
O=C1N(CC[C@@H](O)c2ccccc2)CCC12CCC(c1ccccc1)CC2 (stereo not given in full)	n	x	n	n	x	x	x
c1ccc2c(c1)CN1C(=N2)COc2ccccc2C1c1nc2ccccc2[nH]1 (stereo not given)	15	x	2.0	6.0	4.4	n	n
CS/C(N)=N/N=C/c1cc(C)ccc1O	18	4.3	n	n	n	14	n
CC(NC(=O)Nc1ccccc1)C(c1cccs1)N1CCOCC1 (stereo not given)	n	n	n	n	n	x	x
Cc1cccc(Nc2nc3c(s2)CCCC3)c1	18	n	n	n	n	16	n
Cc1ccccc1CS(=O)(=O)Cc1ccc(C(=O)Nc2ccc(F)cc2F)o1	n	x	n	n	n	x	x
COc1ccc2c(CC(=O)Nc3ncc(C)s3)coc2c1	18	n	n	n	n	18	n
Cc1ccc2c(c1)NC(=O)C(CC(=O)NCCCN1CCCCC1C)O2 (stereo not given)	n	n	n	n	n	x	x
Cc1cc(NS(=O)(=O)c2ccc3c(c2)CCC(=O)N3)ccc1Cl	n	x	n	n	x	x	x
CCc1ccc(NC(=S)N2CCN(C)CC2)cc1	n	n	n	n	n	x	x
COC(=O)c1cc2c(c3c4ccccc4n(S(=O)(=O)c4ccc(C)cc4)c13)C(=O)N(CC(C)C)C2	n	x	n	n	n	x	x
O=C(NC1CCCC1)C(C1CC1)n1c(-c2cc3ccccc3[nH]2)nc2ccccc21 (stereo not given)	22	x	1.0	n	n	14	n
COc1ccc(-c2cc(C(=O)c3c(N)n(C)c(=O)n(C)c3=O)c3ccccc3n2)cc1	14	n	1.7	n	n	10	n
C[C@]12Cc3ccccc3C1CC1=N[C@@H](c3ccc(C(F)(F)F)cc3)O[C@@]13C[C@@H]2C(=O)N3Cc1ccncc1 (stereo not given in full)	n	x	n	n	n	x	x
Cc1csc(NC(=O)CSc2nsc(SCC(=O)Nc3nc(C)cs3)c2C#N)n1	18	n	n	n	n	15	n
Cn1c(-c2ccc(Br)o2)nc2ccccc21	15	n	1.0	5.8	3.7	15	n
Cc1cc(C)c2c(CN(C)Cc3ccccc3)cc(=O)oc2c1	13	x	n	n	n	n	n
O=C(NNC1=C(C(=O)C(F)(F)F)CCC1)c1cccc(O)c1	13	n	n	n	4.3	n	n
O=C(C=Cc1ccc2c(c1)OCO2)c1ccccc1	13	n	n	n	n	11	n
CCN(CC)c1ccc(/C=N/NC(=O)c2ccc(Br)o2)cc1	17.4	n	n	n	n	18.6	n
Brc1ccccc1C1CC(c2ccccc2)=Nc2ccccc2N1 (stereo not given)	14	n	n	n	n	n	n
CCCC12CN3CCN(CC(C3)/C1=N\NC(=O)c1ccc(F)cc1)C2	13.3	n	n	n	n	n	n
C=CC[C@H]1c2ccccc2[C@H]2N3N=Cc4ccccc4[C@H]3[C@H](CCCC)C(=O)N2N1C(=O)NCc1ccccc1	n	x	n	n	n	x	x
O=C(NCCCc1ccccc1)OC1CC2CC1[C@H]1CCCCN1[C@H]2Cc1ccccc1 (stereo not given in full)	n	x	n	n	n	x	x
O=S(=O)(Nc1ccc(-c2nc3cccnc3s2)cc1)c1cccs1	n	n	n	n	n	x	x
Cc1ccc(C(=O)N/N=C2\CCc3ccccc32)c(C)c1	15	n	n	n	n	14	n
